Experimental findings from PubChem BioAssay AID1645887 (National Center for Advancing Translational Sciences (NCATS), 2021) are described below.

Values joined by “and” are separate entries in the source; they are usually repeats but may differ in a detail not shown here. Equal entries are not always repeated. Out of some 16,000 compounds screened, about 40 (0.2%) were called active. Another 1% or so got no clear call; they are omitted. Shown is part of a subset that was picked to be rich in actives. Where a structure was tested more than once in an assay, its records may differ in their call. Unmarked numbers belong to inactive results. The call rests on the fitted dose curve; in most records, active means well fitted activation curve with a large enough effect; inconclusive means small, poorly fitted or top-dose-only effect, or another doubt; inactive means no such curve, though single readings can be large or run the other way.
On the % scale 0 is the no-effect control and ±100 the full control effect; potency means the concentration at half of the fitted maximal effect.

Sequence of Rap guanine nucleotide exchange factor 4 (Homo sapiens) (Q8WZA2 whole entry, looked up): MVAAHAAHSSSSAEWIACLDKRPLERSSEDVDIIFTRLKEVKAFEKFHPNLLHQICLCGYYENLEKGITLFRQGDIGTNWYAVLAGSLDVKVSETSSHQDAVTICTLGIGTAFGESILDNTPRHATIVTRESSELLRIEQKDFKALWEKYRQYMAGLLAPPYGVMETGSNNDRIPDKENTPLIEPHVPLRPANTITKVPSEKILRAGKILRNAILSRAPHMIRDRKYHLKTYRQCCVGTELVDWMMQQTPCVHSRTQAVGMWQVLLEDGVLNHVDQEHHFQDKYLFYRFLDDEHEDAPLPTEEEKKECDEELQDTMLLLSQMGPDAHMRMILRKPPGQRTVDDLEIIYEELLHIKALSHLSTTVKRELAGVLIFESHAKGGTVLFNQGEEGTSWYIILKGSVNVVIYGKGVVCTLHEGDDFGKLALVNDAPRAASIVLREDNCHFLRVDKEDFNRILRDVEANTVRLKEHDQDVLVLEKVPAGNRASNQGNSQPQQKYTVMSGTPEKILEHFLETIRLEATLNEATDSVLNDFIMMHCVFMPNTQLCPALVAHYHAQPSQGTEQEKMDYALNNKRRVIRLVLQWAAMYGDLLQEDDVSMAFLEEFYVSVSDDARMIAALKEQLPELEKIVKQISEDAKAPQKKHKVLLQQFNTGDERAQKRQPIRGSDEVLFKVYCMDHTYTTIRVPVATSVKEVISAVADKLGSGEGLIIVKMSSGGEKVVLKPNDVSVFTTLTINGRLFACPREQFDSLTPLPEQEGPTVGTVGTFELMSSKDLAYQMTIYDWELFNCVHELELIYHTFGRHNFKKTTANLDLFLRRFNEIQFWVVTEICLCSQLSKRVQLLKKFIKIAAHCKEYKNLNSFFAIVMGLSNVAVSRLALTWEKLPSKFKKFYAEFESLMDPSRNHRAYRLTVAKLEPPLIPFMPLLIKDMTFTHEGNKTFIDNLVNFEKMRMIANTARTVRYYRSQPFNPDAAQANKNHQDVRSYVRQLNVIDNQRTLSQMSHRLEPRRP

This assay concerns the target Rap guanine nucleotide exchange factor 4 (Homo sapiens) (UniProt Q8WZA2). Put plainly: Validation qHTS for agonist of cAMP-regulated guanine nucleotide exchange factor 4 (EPAC2).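 On activation: exchange makes BODIPY-GDP fluorescence drop when released from Rap1B; series mostly up to about 150 µM.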 The note with it: EPAC2 Rap1B BODIPY-GDP exchange, fluorescence; activation: hits give high values. The method in brief: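 Fluorescent exchange assay: 100 nM EPAC2 with 250 nM RAP1B-BODIPY-GDP and 50 uM GDP; compound added, 5 min at room temperature, then read (ex 480/em 540 nm) every 5 min for 30 min. Normalized to 6.5 mM cAMP agonist control.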
With `OC(c1ccc2c(c1)CN(Cc1cccn1-c1ncccn1)CCO2)C1CCCCC1` (stereo not given), the activation was -21.5%.

On to `CC(C)NC(=O)N1CCC2(CC1)CCN(S(=O)(=O)c1ccccc1)CC2`, for which the activation is -7.09%.

With `O=C(NCc1ccncc1)c1cnn(-c2nccc(-c3cccs3)n2)c1C1CC1`, the activation was -7.47%.

On to `O=c1oc2c(O)c(O)cc3c(=O)oc4c(O)c(O)cc1c4c23`, for which the Potency was 126 µM (active) and the activation is 0.203%.

Turning to `Cc1cccc(CNc2nc(-c3ccc4c(c3)OCO4)nc3ccccc23)c1`, the activation was 5.64%.

As to `COC(=O)C1CCN(Cc2ccc3c(c2)CN(C(=O)c2ccc(-n4cnnn4)cc2)CCO3)CC1`, the activation is -3.06%.

Regarding `COc1ccc(OC)c(CN2CCCC(c3nc(-c4ccncc4)ncc3-c3ccccc3C)C2)c1` (stereo not given), the activation is -2.68%.

Regarding `CC(=O)OCC(=O)[C@@]1(O)CCC2C3CC(C)C4=CC(=O)C=CC4(C)C3C(O)CC21C` (stereo not given in full), the activation was -21.4%.

Take `CC(=O)Oc1ccc2c(c1)CC[C@@H]1[C@@H]2CC[C@]2(C)[C@@H](O)CC[C@@H]12`: the Potency was 44.7 µM (active).

Consider `COc1ccc(CN([C@H](CO)CC(C)C)S(=O)(=O)N(Cc2ccccc2)[C@H](CO)CC(C)C)cc1`, for which the activation was -27.3%.

On to `Cc1noc(C)c1-c1nc(NCc2cccnc2)c2ccccc2n1`, for which the activation is -6.22%.

In the case of `CN(C)c1ccc(C(=C2C=CC(=[N+](C)C)C=C2)c2ccccc2)cc1`, the activation was -24.7%.

As to `COC(=O)C1C(O)CC[C@@H]2CN3CCc4c([nH]c5ccccc45)C3C[C@@H]12` (stereo not given in full), the activation was -7.23% and -17.2%.

For the molecule `CCNc1ncc2nc(-c3cccs3)c(=O)n(CCC#N)c2n1`, the Potency was 50.1 µM (active).

`CCNc1ncc2nc(-c3cccs3)c(=O)n(CCc3ccccc3)c2n1`: the activation is -14%.

On to `COc1ccccc1C1CN(CCNC(=O)c2ccc3c(c2)OCCO3)Cc2ccccc2O1` (stereo not given), for which the activation is 10.6%.

As for `CN(C)C(=O)c1ccc(-c2nc(N3CCOCC3)c3ccccc3n2)cc1`, the activation is -5.48%.

Take `Clc1cccc[n+]1CCc1ccccc1`: the activation was -40.7%.

For `Cc1cc2nc3c(=O)[nH]c(=O)nc-3n(C[C@H](O)[C@H](O)[C@H](O)COP(=O)(O)OP(=O)(O)OC[C@H]3O[C@@H](n4cnc5c(N)ncnc54)[C@H](O)[C@@H]3O)c2cc1C`, the Potency is 89.1 µM (active).

Consider `CCn1c(-c2ccccc2F)nc2cc(NC(C)=O)cc(C(=O)N3CCNC(=O)C3CC(=O)OC)c21` (stereo not given), for which the activation is -2.82%.

Turning to `N#CC[C@H](Cc1ccccc1)N1CC[C@@H](NC(=O)OCc2ccccc2)CCC1=O`, the activation was -28.7%.

Turning to `Cc1cc(CC(=O)O)c(C)n1-c1ccc(Cl)cc1`, the activation is -0.347%.

With `O=C(O)c1ccc2nc(-c3ccccc3)c(-c3ccccc3)nc2c1`, the activation is 11.6%.

`C[n+]1c2cc(N)ccc2cc2ccc(N)cc21` (tested in a mixture with another compound): the Potency is 22.4 µM (active).

Take `CN(C)Cc1ccccc1-c1cncnc1NCc1ccccc1`: the activation was -18.5%.

Regarding `Cc1cnc2ccccc2c1/C=C/c1ccc(N(C)C)cc1`, the activation was 20.8%.

As to `COc1ccccc1CCNc1ncnc2sc(C(=O)N3CCCC3)c(C)c12`, the activation is -2.93%.

`Cn1c2c(c(=O)c3ccccc31)C[C@@H](O)C(C)(C)O2`: the activation was -9.21%.

In the case of `O.O.O.O.O.O.O.O=S(=O)([O-])[O-].[Co+2]`, the activation was -48.9%.

For the molecule `CCCCCCCCCCCCCCCCCCN(CCCCCCCCCCCCCCCCCC)c1ccc(/C=C/c2ccnc3ccccc23)cc1`, the activation is -21.8%.

On to `CC(=O)O[C@H]1C[C@H]2CC[C@@H]3[C@H]4C[C@@H]([N+]5(C)CCCCC5)[C@@H](OC(C)=O)[C@]4(C)CC[C@@H]3[C@@]2(C)C[C@@H]1[N+]1(C)CCCCC1`, for which the activation is -8.62%.

`CCCCCCC[n+]1ccc(/C=C/c2c(C)[nH]c3ccccc23)c2ccccc21`: the activation is -18.3%.

For the molecule `CN(C)CCc1c[nH]c2ccc(C[C@H]3COC(=O)N3)cc12`, the Potency was 126 µM (active).

With `CC[C@@]1(O)C(=O)OCc2c1cc1n(c2=O)Cc2cc3cc(O)ccc3nc2-1`, the activation was -2.34% and 12.4%.

Regarding `CN(C)c1ccc(/C=C/c2ccnc3ccccc23)cc1Cl`, the activation is -5.92%.

In the case of `NC(=S)c1ccc[n+]([C@@H]2O[C@@H](COP(=O)([O-])OP(=O)(O)OC[C@H]3O[C@@H](n4cnc5c(N)ncnc54)[C@H](OP(=O)(O)O)[C@@H]3O)C(O)C2O)c1` (stereo not given in full), the activation was -34.4%.

With `CN(C)C(=O)c1ccc(-c2cc(NCc3cccs3)ncn2)cc1`, the activation is -16.8%.

Turning to `CCOC(=O)Nc1ccc(NCc2ccc(F)cc2)nc1N`, the Potency is 112 µM (active).

In the case of `COc1cccc2c1C(=O)c1c(O)c3c(c(O)c1C2=O)C[C@@](O)(C(C)=O)C[C@@H]3O[C@H]1C[C@H](N)[C@H](O)[C@H](C)O1`, the Potency is 100 µM (active).

In the case of `COc1ccc2c(c1)-c1nc(-n3ncc(C(=O)NCC4CCCN(C)C4)c3C3CC3)ncc1CC2` (stereo not given), the activation was 1.91%.

In the case of `CCNc1ncc2nc(-c3cccc(C#N)c3)c(=O)n(Cc3cccc(OC)c3)c2n1`, the activation was 3.97%.

As for `CCNc1ncc2nc(-c3ccccc3)c(=O)n(CCc3ccccc3)c2n1`, the activation was 4.35%.

Take `C=CCN1[C@@H](Cc2ccccc2)COCCS1(=O)=O`: the activation is -11.2%.

Take `Cc1noc(C)c1-c1nccc(NC2CC2)n1`: the activation was -2.86%.

Regarding `COc1cccc(Cn2c(=O)c(C)nc3cnc(N4CCOCC4)nc32)c1`, the activation is 1.39%.

Take `C[C@@H](N)CCCP(=O)(O)O`: the activation is -1.34%.

With `CCN(CC)CCCC(C)Nc1cc(/C=C/c2ccccc2Cl)nc2cc(Cl)ccc12` (stereo not given), the activation is 16.5%.

For the molecule `O=c1[nH]c(=O)n(C2CC(O)C(CO)O2)cc1F` (stereo not given), the activation is -6.18%.

In the case of `CC(=O)Nc1ccc(S[C@@H](CCN2CC[C@H](C(C)(C)C)CCC2=O)c2ccccc2)cc1`, the activation is -31.2%.

As to `Cc1oc(-c2ccccc2NC(=O)c2ccccc2)nc1CNC(=O)C1CC(=O)OC12CCCCC2` (stereo not given), the activation is -5.24%.

Regarding `Cc1ccc(N)cc1O`, the activation was 2.89%.

With `C[C@]12CCC(=O)C=C1CCC1C3CC[C@](O)(C(=O)CO)[C@@]3(C)CC3OC312` (stereo not given in full), the activation was -18.8%.

Turning to `COC(=O)CC[C@H](N)C(=O)O`, the activation was -14%.

With `O=C(O)[C@@H]1CN[C@@H](C(=O)O)C1`, the activation was 11.8%.

For `CC(=O)Oc1ccc2c(c1)CCC1C2CC[C@]2(C)C(OC(C)=O)CCC12` (stereo not given in full), the activation was -1.9%.

As to `COc1ccccc1CN1[C@@H](CC(=O)O)c2ccccc2S1(=O)=O`, the activation is -19.4%.

As for `Cc1cc(N(C)C)cc(C)c1/C=C/c1cc[n+](C)c2ccccc12`, the activation is -16.7%.

For the molecule `O=C(c1ccncc1)N1CCC2(CCCN(c3ccc(-c4ccccc4)cc3)C2)CC1`, the activation was -3.07%.

As for `COc1cccc(Nc2ncc3nc(C)c(=O)n(C[C@H]4CCCO4)c3n2)c1`, the activation is -13.4%.

For `COc1cccc(CNC(=O)c2c(OC)cc(=O)n3c2CCN(C(=O)c2cc(C)ccc2C)CC3)c1`, the activation was -2.82%.

For the molecule `O=C(O)c1cccc(/C=C2/C[C@@H]3[C@@H](/C=C/[C@@H](O)C4CCCCC4)[C@H](O)C[C@@H]3O2)c1`, the activation is 15.9%.

On to `Nc1cc(N)cc(N)c1`, for which the Potency was 50.1 µM (active).

On to `CC1=CC(=O)c2ccccc2C1=O`, for which the activation is -29.9%.

As to `COc1ccc(N2C(=O)[C@@H]3C[C@H]2CN3Cc2ccc3nccnc3c2)cc1Cl`, the activation was -3.06%.

As to `CC(=O)OCC1=C(C(=O)O)N2C(=O)C(NC(=O)CSc3ccncc3)[C@@H]2SC1` (stereo not given in full), the activation is -16.2%.

Regarding `COc1ccccc1-c1nccc(NCc2cccc(C)c2)n1`, the activation was -13.6%.

Consider `OC(CN1CCCCC1)c1cc(-c2ccccc2)on1` (stereo not given), for which the activation was 8.32%.

As to `O=c1c(-c2ccc(F)c(F)c2)nc2cncnc2n1Cc1ccccc1`, the activation is -20.1%.

For the molecule `COc1c(O)cc2c(=O)oc3c(OC)c(O)cc4c(=O)oc1c2c34`, the activation is -13.8%.
